Shiga toxin inh = blocks Shiga toxin action in Vero cells | inhibition, % at 38.7 µM | actives 9.2% (n = 290,000) | Vero cells, Shiga toxin protein synthesis inhibition reporter; in the data active = inhibition mostly above about 28%, no sharp cut-off; inactive = mostly below about 43%; note: 0% is about no effect
FBPA Giardia inh = Giardia lamblia aldolase inhibition. A8B2U2. purified Giardia FBPA. Potency, µM (doses to about 59.6 µM), inactives show top-dose activity, negative = inhibition, usual class: inhibitors. actives 0.71% (n = 290,000). AID 2451; note: potency is the fitted concentration of half-maximal effect; % is set by controls: 0 for no effect and ±100 for the full control effect; nearly all actives have a fitted effect of over 55% in size
Target sequence (A8B2U2 whole entry, looked up): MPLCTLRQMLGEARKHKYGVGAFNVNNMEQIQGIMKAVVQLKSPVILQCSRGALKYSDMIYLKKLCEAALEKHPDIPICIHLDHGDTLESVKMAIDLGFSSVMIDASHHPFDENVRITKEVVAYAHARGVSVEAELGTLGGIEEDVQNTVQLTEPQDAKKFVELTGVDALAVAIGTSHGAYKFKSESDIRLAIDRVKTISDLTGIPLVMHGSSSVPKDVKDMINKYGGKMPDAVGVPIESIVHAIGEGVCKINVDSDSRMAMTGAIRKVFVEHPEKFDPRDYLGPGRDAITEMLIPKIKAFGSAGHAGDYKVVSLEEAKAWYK
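40 nM FBPA preincubated 10 min at RT with compound (up to 57.5 uM final), then substrate plus GAPDH/TPI/NAD/arsenate coupling and diaphorase/resazurin added. Fluorescence read after 20 min at RT, 525/598 nm.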
CHX counter = counter-screen for Shiga toxin inhibitors: cycloheximide protein synthesis inhibition | cell reporter, cycloheximide protein synthesis inhibition counterscreen | max response, % | actives 12% (n = 300,000) | AID 2314; in the data active = max response mostly above about 13%, no sharp cut-off; inactive = mostly below about 14%; note: read at 38.3 µM for the half of the compounds with a filed dose; 0% is about no effect
Pf growth 96h = inhibits malaria parasite growth, 96 h; actives 6.9% (n = 320,000); P. falciparum luciferase reporter growth, 96 h; Potency, µM (highest dose often 28.7 µM), for inactives: at the top dose activity change, negative = inhibition, most hits filed as inhibitors; note: potency is the fitted concentration of half-maximal effect; % is set by controls: 0 for no effect and ±100 for the full control effect
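P. falciparum expressing integrated firefly luciferase, in erythrocytes at 2% hematocrit, 0.05% parasitemia, incubated with compounds 96 h at 37 C, 5% CO2. Growth inhibition read as loss of luminescence; two-generation exposure targets delayed-death apicoplast inhibitors.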
NS1 function inh = inhibitors of influenza NS1 protein function; Potency, µM (doses to about 46.1 µM), for the others: at the top dose activity, positive = more growth; actives 0.4% (n = 270,000); AID 2326; calls by dose curve; note: potency is the fitted concentration of half-maximal effect; actives are rising curves; nearly all actives have a fitted effect of over 50% in size
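In this qHTS, NS1 from influenza A is expressed in budding yeast, where it slows growth. Cells are switched from glucose to 2% galactose medium (pH 6.0, -URA), treated with compound, and growth recovery is read at OD600.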
Pf growth 48h = inhibits P. falciparum growth in the first generation, 48 h. P. falciparum luciferase growth in erythrocytes, 48 h. Potency, µM (doses to about 28.7 µM), inactives show at the highest dose activity change, negative = inhibition, hits mostly inhibitors. actives 5.9% (n = 310,000). AID 504832; note: potency is the fitted concentration of half-maximal effect; % is set by controls: 0 for no effect and ±100 for the full control effect
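Luciferase-expressing P. falciparum in infected erythrocytes (2% hematocrit, 0.1% parasitemia final) in RPMI 1640/0.5% Albumax were exposed to compound for 48 hours at 37 C, 5% CO2; growth read as luminescence.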
The depositor's hits bear a star; [ ] = another dose, or the depositor's remark. Rows were chosen to be rich in hits. Some 21% of all compounds tested hit in one or more screens of this group. Unless noted, calls come from the whole dose curve; as a rule, active = well fitted curve in the direction sought with a large enough effect; inconclusive = small, poorly fitted or top-dose-only effect, or another doubt; inactive = no such curve, though single readings can be large; an effect the other way counts as inactive or inconclusive.

Screening COc1ccc(OC)c(C(=O)c2coc3ccc(OCC(=O)O)cc23)c1 returned Shiga toxin inh -1, FBPA Giardia inh 26%, CHX counter -5, Pf growth 96h 115% and NS1 function inh 0%.
Screening COC1=CC(=O)C[C@@H](C)[C@]12Oc1c(Cl)c(OC)cc(OC)c1C2=O returned Shiga toxin inh -4, FBPA Giardia inh 9%, CHX counter -2, Pf growth 96h 10%, NS1 function inh -14% and Pf growth 48h 4%.
CN(Cc1cc2ccccc2[nH]c1=O)S(=O)(=O)c1ccccc1 was read as Shiga toxin inh 33, FBPA Giardia inh -4%, CHX counter 19*, Pf growth 96h 0%, NS1 function inh -4% and Pf growth 48h -4%.
Screening COc1ccc(-c2noc(CCC(=O)NC3CCCCCC3)n2)cc1 returned Shiga toxin inh 13, FBPA Giardia inh 1%, CHX counter 18, Pf growth 96h inconclusive, NS1 function inh -14% and Pf growth 48h -9%.
For COCCC(=O)N1CCC(Oc2ccc(C(=O)N(C)CCCC3CCCC3)cc2)CC1 the results were Shiga toxin inh 57*, FBPA Giardia inh -5%, CHX counter 26*, Pf growth 96h inconclusive, NS1 function inh -25% and Pf growth 48h inconclusive.
For O=C(O)c1cc2ccccc2c(S(=O)(=O)O)c1O the results were NS1 function inh 0%.
For C=CCOc1ccc(/C=C/C(=O)OCC(=O)N(C)C2CCS(=O)(=O)C2)cc1 (stereo not given) the results were Shiga toxin inh 2, CHX counter -2, Pf growth 96h 30%, NS1 function inh 11% and Pf growth 48h 20%.
`CCOc1ccc(N(Cc2cc3ccc(C)cc3[nH]c2=O)C(=O)COC)cc1` gave Shiga toxin inh 29, FBPA Giardia inh 6%, CHX counter 24*, Pf growth 96h inconclusive, NS1 function inh -11% and Pf growth 48h -10%.
Screening COc1ccc(C2/C=C\CN(C(=O)C3CCCCC3)C(Cc3ccccc3)C(=O)N2Cc2ccc(F)cc2)cc1 (stereo not given) returned Shiga toxin inh 16, FBPA Giardia inh -4% and CHX counter 23.
Nc1ccc2c(c1Cl)C(=O)c1ccc(N)c(Cl)c1C2=O was read as Shiga toxin inh 70*, FBPA Giardia inh -18%, CHX counter 34*, Pf growth 96h 122%, NS1 function inh 6% and Pf growth 48h 103%.
`CCOc1ccc(-c2nc(C#N)c(NCC3CCCO3)o2)cc1` (stereo not given) gave Shiga toxin inh 28, FBPA Giardia inh -4%, CHX counter 13, Pf growth 96h inconclusive and NS1 function inh -78%.
For CC[C@H]1OC(=O)[C@H](C)C(=O)[C@H](C)[C@@H](OC2O[C@H](C)C[C@H](N(C)C)[C@@H]2O)[C@@](C)(OC)C[C@@H](C)C(=O)[C@@H](C)C2N(CCCCn3cnc(-c4cccnc4)c3)C(=O)O[C@@]21C (stereo not given in full) the results were Pf growth 96h 13µM* and Pf growth 48h inconclusive.
COc1ccc(CCNC(=O)C2CCC(=O)N2CCc2ccccc2)cc1OC (stereo not given) was read as Shiga toxin inh 125*, FBPA Giardia inh 2%, CHX counter 26*, Pf growth 96h -100% and Pf growth 48h 7%.
`CCCCCCCOC(=O)c1ccc(OC(=O)c2cccnc2)cc1` gave Shiga toxin inh 53, FBPA Giardia inh -5%, CHX counter 16*, Pf growth 96h -7% and NS1 function inh 7%.
COc1ccc(C(=O)Nc2nccs2)cc1[N+](=O)[O-] was read as Shiga toxin inh -3, FBPA Giardia inh 0%, CHX counter 27*, Pf growth 96h 1%, NS1 function inh -4% and Pf growth 48h 109%.
Cc1coc2cc3oc(=O)c(CCC(=O)N4C[C@H]5C[C@@H](C4)c4cccc(=O)n4C5)c(C)c3cc12 was read as Shiga toxin inh -2, FBPA Giardia inh 2%, CHX counter 5, Pf growth 96h inconclusive, NS1 function inh 1% and Pf growth 48h inconclusive.
Screening Cc1cc(C)c(C(=O)Cn2nc(C(=O)O)c3ccccc3c2=O)cc1C returned Shiga toxin inh 50, FBPA Giardia inh 3%, CHX counter 7, Pf growth 96h 2%, NS1 function inh 3% and Pf growth 48h 19%.
`CCN(CC)CCNC(=O)c1ccc(NC(C)=O)cc1` gave Shiga toxin inh 8, FBPA Giardia inh 3%, CHX counter 0, Pf growth 96h 3%, NS1 function inh -4% and Pf growth 48h 11%.
